Data from PubChem BioAssay (NCATS).
Inconclusive results are not listed. Unmarked numbers belong to inactive results. The source made the active and inactive calls. Calls come from the whole dose curve; as a rule, active = well fitted inhibition curve with a large enough effect; inconclusive = small, poorly fitted or top-dose-only effect; inactive = flat fitted curve, though single readings scatter. Where a SMILES comes first, the peptide text is derived from it. The star is where a group is joined. Hexanoyl = CCCCCC(=O)*

Target: Glutathione peroxidase 1 (Homo sapiens) (UniProt P07203)
Sequence (P07203 whole entry, looked up): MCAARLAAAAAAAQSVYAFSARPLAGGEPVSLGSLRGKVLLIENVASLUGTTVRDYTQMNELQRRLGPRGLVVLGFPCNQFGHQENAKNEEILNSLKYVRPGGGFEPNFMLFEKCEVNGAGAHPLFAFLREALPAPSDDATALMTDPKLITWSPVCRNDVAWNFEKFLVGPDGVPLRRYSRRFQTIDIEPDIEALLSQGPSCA
Assay: Primary qHTS Assay for Inhibitors of Recombinant Selenoprotein Glutathione Peroxidase 1 (GPX1) (AID 1845191); note: nearly all actives have a fitted effect of over 65% in size
Settings: recombinant GPX1, GR-coupled NADPH fluorescence, 15 min; series mostly up to 27.7 µM; activity, negative = inhibition: at the top concentration
Outline: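 GPX1 10 nM, GR 100 nM, GSH 1 mM, NADPH 0.5 mM, CHP 0.5 mM (final). 30-min cpd preincubation, RT. Ex340/Em450 read t=0, t=15 min.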
% is set by controls: 0 for no effect and ±100 for the full control effect.

| Structure (SMILES) | activity, negative = inhibition | outcome |
| --- | --- | --- |
| C=C1CC[C@]2(C(=O)O[C@@H]3O[C@H](CO)[C@@H](O)[C@H](O)[C@H]3O)CC[C@]3(C)C(=CCC4[C@@]5(C)C[C@H](O)[C@@H](O[C@@H]6O[C@H](C(=O)O)[C@@H](O)[C@H](O)[C@H]6O)[C@](C)(C=O)C5CC[C@]43C)C2C1 (some centres undefined) | 1.26% [at 15.3 µM] |  |
| O=C(O)C1(c2ccc(-c3ccc(Cl)c(Cl)c3)c(F)c2)CC1 |  | inactive [at 48.8 µM] |
| COc1ccc(Oc2c(Cl)cnn(C3c4ccccc4-c4ccccc43)c2=O)cc1 | -3.02% [at 48.8 µM] |  |
| COc1c(-c2ccc(O)cc2)cc(OC)c2c1oc1cc(O)c(OC3OC(CO)C(O)C3O)cc12 (centres undefined) |  | inactive |
| N=C(N)c1ccc2nc(-c3cc(CC(=O)NC(CC(=O)O)C(=O)O)cc(-c4cc(S(N)(=O)=O)ccc4O)c3O)[nH]c2c1 (centres undefined) | 4% [at 48.8 µM] |  |
| CC1=C2CC(=O)C(C)CC/C=C(\C)CC2(O)OC1=O (centres undefined) | -12.7% [at 48.8 µM] |  |
| CC1CC(=O)C2C(O)(C1)CC(O)C13OC1c1c(O)cccc1C(=O)C23O (centres undefined) |  | inactive |
| C=C(COC(=O)CC(C)C)C1Cc2cc(C(C)=O)ccc2O1 (centres undefined) | 0.0599% [at 48.8 µM] |  |
| C/C=C/C=C/C=C/C(=O)O[C@@H]1[C@@H](OC)C2=C(C(=O)N(C(CCC(=O)O)C(=O)O)C2)[C@@]2(C)CCCC(C)(C)[C@H]12 (some centres undefined) | -6.53% |  |
| CCCCCC(=O)N1CCC[C@H]1C(=O)N[C@@H](Cc1ccc(O)cc1)C(=O)OC (Hexanoyl-Pro-Tyr-OMe) | -19.7% [at 48.8 µM] |  |
| CC1OC(OC2C(OC(=O)[C@]34CCC(C)(C)C[C@H]3C3=CCC5[C@@]6(C)CC[C@H](OC7OC(C(=O)O)C(O)C(O)C7O)C(C)(C)C6CC[C@@]5(C)[C@]3(C)CC4O)OC(CO)C2O)C(O)C(O)C1OC1OCC(O)C(O)C1O (some centres undefined) | -14.3% [at 15.3 µM] |  |
| Cc1c(-c2ccc3c(c2)OCO3)oc2ccc(C(O)C(C)O)cc12 (centres undefined) |  | inactive |
| C=C[C@H]1[C@H](O[C@@H]2O[C@H](CO)[C@@H](O)[C@H](O)[C@H]2O)OC=C(C(=O)OC)[C@H]1CCO |  | inactive |
| Cc1cc(CO)c(O)c(C(=O)CC2CC(=O)NC(=O)C2)c1 |  | inactive [at 48.8 µM] |
| CC(C)(O)C1CCC2(C)CCCC(C)(O)C2C1 (centres undefined) | -10.1% [at 48.8 µM] |  |
| C[C@]1(OC(=O)/C=C/c2ccccc2)C[C@@H](O)[C@]2(O)C=CO[C@@H](O[C@@H]3O[C@H](CO)[C@@H](O)[C@H](O)[C@H]3O)[C@@H]21 | -14% |  |
| COC(=O)C1=CO[C@@H](O[C@@H]2O[C@H](CO)[C@@H](O)[C@H](O)[C@H]2O)[C@@H]2[C@@H](C)[C@@H](O)C(O)[C@H]12 (some centres undefined) | -9.79% |  |
| CC1(C)C=Cc2c(ccc3c2[N+]([O-])=C2C3(O)CC34NC(=O)C5(CCCN5C3=O)CC4C2(C)C)O1 (centres undefined) |  | inactive |
| CC(C)c1ccc2c(c1)CCC1[C@](C)(C(=O)O)CCC[C@]21C (some centres undefined) | 2.74% [at 48.8 µM] |  |
| CC(C)(CC(=O)N1CCCC1)NCC(=O)N1C[C@@H](F)C[C@H]1C#N | -12.2% [at 48.8 µM] |  |

| Structure (SMILES) | activity, negative = inhibition | outcome |
| --- | --- | --- |
| CC1(C)CCC2(C(=O)O)CCC3(C)C(=CCC4C5(C)CCC(O)C(C)(CO)C5C(O)CC43C)C2C1 (centres undefined) | -7.14% |  |
| CC(C)=CC[C@H]1O[C@]2(O)C([C@H]3CCC4[C@@]5(C)CC[C@H](O[C@@H]6O[C@H](CO)[C@H](O)[C@H](O[C@@H]7O[C@H](CO)[C@@H](O)[C@H](O)[C@H]7O)[C@H]6O[C@@H]6O[C@@H](C)[C@H](O)[C@@H](O)[C@H]6O)C(C)(C)C5CC[C@@]4(C)[C@]3(C)[C@H]2O)[C@@]1(C)O (some centres undefined) |  | inactive [at 15.3 µM] |
| N[C@@H](CCNCc1ccc(Cl)cc1)C(=O)N1CCCCC1 |  | inactive [at 48.8 µM] |
| O=C(OCC(O)CO[C@@H]1O[C@H](C(=O)O)[C@@H](O)[C@H](O)[C@H]1O)c1ccccc1 (some centres undefined) | 1.63% |  |
| CC(C)c1cc2c(c(O)c1O)[C@@]13CCCC(C)(C)C1[C@@H](O)[C@@H]2OC3=O (some centres undefined) | -21.2% |  |
| CC(=O)c1ccc(O[C@@H]2OC[C@@H](O)[C@H](O)[C@H]2O[C@]2(CO)O[C@H](CO)[C@@H](O)[C@@H]2O)c(O)c1 | -17.7% |  |
| O=C(Nc1ccccc1)Nc1ccc(-c2ccc(C(=O)C3CCCC3C(=O)O)cc2)cc1 (centres undefined) | -22.3% [at 48.8 µM] |  |
| CC(C)(O)C1OC1C1=CC(=O)C2(C)OC2C1O (centres undefined) |  | inactive [at 48.8 µM] |
| COC(=O)C(Cc1ccccc1)NC(=O)c1ccccc1 (centres undefined) | 3.9% [at 48.8 µM] |  |
| COc1cc(CO)cc(OC)c1O[C@@H]1O[C@H](CO)[C@@H](O)[C@H](O)[C@H]1O |  | inactive |
| CCc1cc(CC[C@]2(C3CCCC3)CC(O)=C(Cc3nc4nc(C)cc(C)n4n3)C(=O)O2)cc(CC)n1 | -8.81% [at 48.8 µM] |  |
| C[C@@H]1O[C@@H](O[C@@H]2[C@@H](O)[C@H](O[C@H]3[C@H](O[C@H]4CC[C@@]5(C)C(CC[C@]6(C)C5CC=C5[C@@H]7CC(C)(C)CC[C@]7(C(=O)O[C@@H]7O[C@H](CO)[C@@H](O)[C@H](O)[C@H]7O)CC[C@]56C)C4(C)C)O[C@H](C(=O)O)[C@@H](O)[C@@H]3O)OC[C@H]2O)[C@H](O)[C@H](O)[C@H]1O (some centres undefined) |  | inactive [at 15.3 µM] |
| COc1ccc([C@H]2OC[C@H]3[C@@H]2CO[C@@H]3c2ccc(O[C@@H]3O[C@H](CO)C(O)[C@H](O)[C@H]3O)c(OC)c2)cc1OC (some centres undefined) | 2.09% |  |
| COCCCc1sc(-c2ccccc2)nc1C(=O)Nc1ccccc1-c1nc2cc(CN3CCCC3)cnc2s1 |  | inactive |
| CC(=O)NC(Cc1ccccc1)C(=O)NC(C(=O)O)C(C)C (stereo not drawn) (Ac-Phe-Val-OH; configuration not given here) | -6.76% [at 48.8 µM] |  |
| C=C[C@H]1[C@H](O[C@@H]2O[C@H](CO)[C@@H](O)[C@H](OC(=O)/C=C/c3ccc(O)c(OC)c3)[C@H]2O)OC=C2C(=O)OCC[C@]21O |  | inactive |
| CN1C(=O)N(c2cc(Cl)cc(Cl)c2)C(=O)[C@@]1(C)Cc1ccc(Br)cc1 | -22% [at 48.8 µM] |  |
| C[C@H](/C=C/[C@@]1(O)[C@H](C)CC(=O)CC1(C)C)O[C@@H]1O[C@H](CO[C@@H]2OC[C@@H](O)[C@H](O)[C@H]2O)[C@@H](O)[C@H](O)[C@H]1O | 0.0064% |  |
| COC(=O)C1=COC(O[C@@H]2O[C@H](CO)[C@@H](O)[C@H](O)[C@H]2O)[C@@H]2[C@@](C)(O)[C@@H](OC(=O)/C=C/c3ccccc3)C[C@]12O (some centres undefined) | 4.62% |  |
